VP16 counter = VP16 counterscreen qHTS for inhibitors of ROR gamma transcriptional activity. hit rate 3.5% among 310,000. Drosophila S2 Gal4-VP16 UAS-luciferase, luminescence, 20 h. Potency, µM (doses to about 53.6 µM), for the others: at the highest dose activity, negative = inhibition, usual class: inhibitors;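 note: Gal4-VP16 expression switched on by copper sulfate through the metallothionein promoter; nearly all actives have a fitted effect of over 50% in size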
RORg inh = qHTS for inhibitors of ROR gamma transcriptional activity | Potency, µM (titrated, usually from 53.6 µM), without a hit: at the highest dose activity change, negative = inhibition, actives largely listed as inhibitors | Nuclear receptor ROR-gamma (Mus musculus), P51450 | hit rate 5.4% among 310,000 | Drosophila S2 Gal4-RORgamma UAS-luciferase reporter, 20 h; note: nearly all actives have a fitted effect of over 60% in size
Target sequence (P51450 whole entry, looked up, the tested form may be a part): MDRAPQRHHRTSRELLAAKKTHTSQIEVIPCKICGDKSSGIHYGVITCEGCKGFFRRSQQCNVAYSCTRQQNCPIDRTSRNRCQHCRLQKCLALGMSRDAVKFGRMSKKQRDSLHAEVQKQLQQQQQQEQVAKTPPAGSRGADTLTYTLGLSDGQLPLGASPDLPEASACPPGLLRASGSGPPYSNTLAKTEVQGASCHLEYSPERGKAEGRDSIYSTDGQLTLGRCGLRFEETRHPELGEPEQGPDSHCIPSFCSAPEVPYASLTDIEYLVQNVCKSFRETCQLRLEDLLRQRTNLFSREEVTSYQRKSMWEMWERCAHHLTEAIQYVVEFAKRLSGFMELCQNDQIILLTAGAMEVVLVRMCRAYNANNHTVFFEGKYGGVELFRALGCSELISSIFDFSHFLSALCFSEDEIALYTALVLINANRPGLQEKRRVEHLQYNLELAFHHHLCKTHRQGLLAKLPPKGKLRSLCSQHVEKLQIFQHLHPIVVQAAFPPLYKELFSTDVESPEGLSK
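A Gal4/UAS one-hybrid system in insect cells: metallothionein-promoter Gal4–ROR gamma fusion plus Photinus luciferase reporter. Copper sulfate 700 uM final, 20 hr ambient incubation, luminescent detection after 10 min with reagent.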
Luc counter = Counterscreen for Luciferase (Kinase-Glo TM) Inhibition; Kinase-Glo luciferase, ATP luminescence, 8 min; Potency, µM (doses to about 38.3 µM), without a hit: at the top dose activity change, negative = inhibition, actives largely listed as inhibitors; hit rate 0.28% among 200,000; AID 1379, 2008; note: nearly all actives have a fitted effect of over 60% in size
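Luminescence was the read-out, taken after 8-minute incubation at ambient temperature. Luciferase turned over luciferin with 10 uM ATP in imidazole pH 7.2 buffer containing KCl, MgCl2, Tween 20 and BSA.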
Starred values were filed as active, the others as inactive; ? = inconclusive; · = no result shown; ! = not active in a repeat; [ ] = dose if it differs, or a comment. A selection: hits, their analogues and other compounds. The true share with any hit is near 6.4%. Calls come from the whole dose curve; as a rule, active = well fitted curve in the direction sought with a large enough effect; inconclusive = small, poorly fitted or top-dose-only effect, or another doubt; inactive = no such curve, though single readings can be large; an effect the other way counts as inactive or inconclusive. % is set by controls: 0 for no effect and ±100 for the full control effect; potency is the fitted concentration of half-maximal effect.

SMILES | VP16 counter | RORg inh | Luc counter
CNC(=O)[C@@H]1C[C@H]1[C@@H](NC(=O)OCc1ccccc1)c1ccccc1 | 5% | 13µM*! | 1%
COc1ccc(C(=O)Nn2c(SCC(=O)NC3CCCCC3)nc3ccccc3c2=O)cc1 | 13µM* | ? | 14µM*
C/C(=N\NC(=O)c1ccccc1[N+](=O)[O-])c1ccc(Br)s1 | -11% | 19% | 2%
Fc1ccc(NC(=S)Nc2ccc3nccnc3c2)cc1 | 30% | -13% | -3%
COc1cccc(NC(=O)CSc2nc3ccccc3c(=O)n2CCCC(=O)NCCCN2CCOCC2)c1 | -4%[10 µM] | -1% | 12%
O=C1NC2(CCCCCC2)C(=O)N1Cc1ccccc1Br | -16% | 8% | ·
COc1ccccc1CCC(=O)Nc1nc2ccccc2[nH]1 | ? | ? | -3%
COc1ccc(OC)c(NS(=O)(=O)c2c(C)nc3sccn3c2=O)c1 | 2% | 12% | ·
Cn1nc(C(=O)Nc2ccc3c(c2)OCCO3)cc1C(=O)O | -29% | -45% | 11µM*
O=C1C[C@@H](O)[C@@H](O)[C@H]2[C@@H]3C(=O)N(c4cccc(Oc5ccccc5)c4)C(=O)[C@@H]3CC[C@H]12 | -3%[10 µM] | 8%[10 µM] | ·
CC1=CC(=O)OC1Cc1ccc2ccccc2n1 (stereo not drawn) | 3% | ? | ?
CC(C)(C)c1nc(SCC(=O)c2ccccc2)c2ccccc2n1 | ? | 20µM* | -1%
Cc1cc(NC(=O)c2cccnc2)ccc1Br | -10% | 28% | ·
Cc1c(O)ccc2c(CC(=O)N[C@@H](Cc3c[nH]c4ccccc34)C(=O)O)cc(=O)oc12 | 15% | 17% | ·
Cc1cc(C(=O)CSc2nncs2)c(C)n1Cc1ccco1 | ? | -31% | 2%
N#Cc1ccc(CN2CCN(CC(=O)NCCc3ccc(Cl)cc3Cl)CC2)cc1 | 2% | 1% | ·
Cc1ccc(C(C)C)c(OCCNC(=S)Nc2cccc3ccccc23)c1 | 3.2µM* | 1.3µM* | 0%
O=C(CCCCCNC(=O)c1ccccc1)N/N=C/c1ccc(O)cc1O | -15% | -21% | 2%
Cn1c(CNc2nc3ccccc3n2CCN2CCCCC2)nc2ccccc21 | 3% | 16µM* | 0%
CC(=O)NC12CC3CC(C1)CC(C(=O)OCC(=O)Nc1ncc(Cl)c(C)c1Cl)(C3)C2 | -1% | 0% | 0%
CC1=C(C(=O)NC2CCCc3c2cnn3-c2cccc(C)c2C)OCCO1 (stereo not drawn) | 11µM* | ? | ·
CCC(=O)c1ccc(OCC(O)Cn2c(C)nc3ccccc32)cc1 (stereo not drawn) | 7.9µM* | ? | 0%
O=C(c1cc(-c2ccc(Cl)cc2Cl)on1)N1CCN(C(=O)c2ccco2)CC1 | -2% | 1% | -1%
Cc1ccc(Nc2cc(C)c3c(O)cccc3n2)cc1C | 10µM* | ? | ·
Cc1cc(C)cc(OCC(=O)N/N=C/c2ccccn2)c1 | -4% | -21% | ·
SMILES | VP16 counter | RORg inh | Luc counter
Cc1scc(-c2n[nH]c(=S)n2C(C)c2ccccc2)c1C (stereo not drawn) | 7.1µM* | 4µM* | 0%
CCN(CC)S(=O)(=O)c1cc(OC)ccc1N=Nc1ccc(O)c2ncccc12 | 1.3µM* | 1.3µM* | ·
CC(C)(C)OC(=O)NC(Cc1ccccc1)C(=O)NC1COC2CC(n3ccc(=O)[nH]c3=O)OC12 (stereo not drawn) | -3% | 8% | ·
CCn1cc(/C=N\NC(=O)Cc2ccc(Cl)cc2)cn1 | ? | -123% | -3%
O=C(Nc1ccc2cn[nH]c2c1)c1c(Cl)cccc1Cl | -2% | 30% | 2%
O=C(/C=C/c1ccccc1)CC(O)(c1ccccc1)C(F)(F)F (stereo not drawn) | ? | ? | -2%
O=[N+]([O-])c1ccc(NC(=S)N2CCN(c3ccc(F)cc3)CC2)cc1 | -15% | -19% | 0%
COc1cccc(N=c2oc3ccccc3cc2-c2nc3ccccc3[nH]2)c1 | ? | 7.9µM* | 3%
CC(C(=O)N(C)C1CCS(=O)(=O)C1)N1C(=O)/C(=C/c2ccc(F)cc2)SC1=S (stereo not drawn) | 16µM* | -7% | ·
Cc1nc(CN(C)C(=O)c2cc(COc3ccc4ncccc4c3)on2)cs1 | 6.3µM* | ? | 0%
CN(C(=O)CCc1nnc(CCCCc2ccccc2)o1)C1CC(C)(C)NC(C)(C)C1 | 4.5µM* | 2µM* | 2%
Nc1cccc(-n2nnnc2CN2CCOCC2)c1 | -14% | 3% | -1%
CCN(CCO)C(=O)c1ccc2nc(Cc3cccc(Cl)c3)oc2c1 | -9% | 0% | ·
CCN(C1CCCCC1)S(=O)(=O)c1ccc(S(=O)(=O)NCc2ccncc2)cc1 | 18µM* | -1% | 1%
Cc1ccc(NC(=S)NCc2ccc(Cl)cc2)c(C)c1 | 4.5µM* | 4.5µM* | ·

Screening results deposited in PubChem by National Center for Advancing Translational Sciences (NCATS).
